Assay outcomes from PubChem.
In the library only some 3.2% were active in any assay of this set; here they are far more common.
dFosB act: mouse delta FosB homodimer activation. purified delta FosB, TAMRA-CDK5 oligo fluorescence polarization; percent of positive-control signal above neutral wells. activation, % at 25 µM. 340,000 compounds, 0.99% hits;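 active = mean activation above about 17%, with every replicate also reaching it, limit read from the data, passing the limit was not always enough; inconclusive = only one of the two conditions met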
SMARCA2 activ: increases SMARCA2 function in MMTV reporter cells. activation, % at 9.1 µM. AID 652017. MG213 cells, MMTV-luciferase reporter, dexamethasone, overnight. 370,000 compounds, 1% hits; in the data active = activation above about 7.8%
Dyrk1A ADPGlo: Dyrk1A (rat) kinase inhibition; ADP-Glo luminescence, NFATc1 peptide; inhibition, % at 12.5 µM; 310,000 compounds, 0.43% hits; AID 504441; in the data active = inhibition above about 50%
Rtt109 HAT inh: blocks Candida albicans Rtt109/Vps75 acetyltransferase activity; 330,000 compounds, 0.16% hits; inhibition, % at 34.9 µM; AID 540336; purified Rtt109/Vps75, ThioGlo CoA-SH fluorescence, 4 h;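 active = inhibition of at least 50% in every replicate; inconclusive = best replicate reaches 50% inhibition but some replicates fall short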
Target sequence (Q5AAJ8 whole entry, looked up): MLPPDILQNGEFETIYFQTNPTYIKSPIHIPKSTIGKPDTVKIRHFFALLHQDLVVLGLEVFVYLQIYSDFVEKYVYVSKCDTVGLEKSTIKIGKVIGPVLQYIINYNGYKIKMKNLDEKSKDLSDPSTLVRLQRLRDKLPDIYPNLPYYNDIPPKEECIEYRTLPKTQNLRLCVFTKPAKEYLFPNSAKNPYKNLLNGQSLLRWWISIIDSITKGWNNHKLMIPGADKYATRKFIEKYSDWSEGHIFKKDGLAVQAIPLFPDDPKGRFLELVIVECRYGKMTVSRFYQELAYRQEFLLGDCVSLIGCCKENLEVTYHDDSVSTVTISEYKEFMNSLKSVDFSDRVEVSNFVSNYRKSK
esBAF inh: blocks esBAF chromatin remodeling in mouse ES cells | Bmi1-luciferase knock-in reporter, 24 h; 100% = twice the neutral-well signal | reporter increase, % at 12.5 µM | 350,000 compounds, 2% hits | AID 602393; in the data active = activation above about 40%; inconclusive = no clear call, values can overlap the other calls;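 note: a rise in the Bmi1 reporter signal indicates esBAF inhibition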
CDK5 inh: blocks human CDK5/p35 kinase activity; 330,000 compounds, 0.01% hits; Recombinant CDK5/p35, ADP-Glo luminescence, 60 min; inhibition, % at 10 µM;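 active = highest replicate inhibition of at least 50% and at least 75% of replicates reaching 50%; inconclusive = only one of the two criteria met; inactive = both criteria failed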
A number is an active result; i = inactive; ? = inconclusive; nt = no result shown.

SMILES	dFosB act	SMARCA2 activ	Dyrk1A ADPGlo	Rtt109 HAT inh	esBAF inh	CDK5 inh
O=C(N/N=C/c1c(O)ccc2ccccc12)Nc1ccccc1	nt	i	nt	nt	nt	nt
O=C(CCC1CCCCC1=O)c1ccccc1 (centres undefined)	i	i	i	i	i	i
Cc1ccc(OCc2ccc(C(=O)O)o2)cc1C	i	i	i	i	?	i
COc1ccc(NC(=O)Cn2nnc(-c3ccccc3NC(=O)c3ccco3)n2)cc1	26	i	i	i	nt	i
COCC(=O)Nc1ccc2c(c1)OC[C@@H](C)N(C(=O)c1ccccc1F)C[C@@H](C)[C@@H](OC)CN(C)C2=O	nt	nt	nt	nt	i	nt
C[C@@H]1CCCCO[C@@H](CN(C)Cc2ccncc2)[C@H](C)CN([C@@H](C)CO)C(=O)c2cc(NC(=O)Nc3ccc4c(c3)OCO4)ccc2O1	nt	nt	nt	nt	62	nt
O=C(Cn1cnc2ccccc2c1=O)c1ccc2ccccc2c1	i	i	i	i	i	i
O=C(Cc1ccc(-n2c(=O)c3sccc3n(CC(=O)Nc3ccccc3)c2=O)cc1)NCc1ccco1	73	i	i	i	i	i
CCCCn1cnc2c(SCc3ccccc3)nc(N)nc21	i	i	i	i	50	i
Cc1c(C(=O)/C=C/c2ccccc2F)c2cc(O)ccc2n1C	nt	i	nt	nt	57	nt
CN(C)c1ccc(/C=N/OC(=O)Nc2ccccc2)cc1	i	i	i	i	i	i
COc1ccccc1NC(=O)c1nnn(CC(=O)Nc2ccccc2)c1N	i	i	i	i	i	i
COc1cccc(Nc2ncnc3c2cnn3-c2cccc(C)c2)c1	i	i	i	i	56	i
Cc1ccc(NC(=O)c2cc(NC(=O)c3ccco3)ccc2N2CCOCC2)cc1	i	i	i	i	i	i
COc1cccc(NC(=O)N2C[C@H](O)COC[C@H]3O[C@H](CC(=O)NCc4ccccc4F)CC[C@@H]32)c1	nt	nt	nt	nt	i	nt
O=C(N/N=C/c1ccco1)c1cc(-c2ccc3ccccc3c2)n[nH]1	i	i	i	i	60	i
O=C(C[C@@H]1CC[C@H]2[C@@H](COC[C@H](O)CN2CCC(F)(F)F)O1)NCC1CCCCC1	nt	nt	nt	nt	i	nt
Cc1c(C(=O)Nc2cccnc2Cl)oc2ccccc12	i	i	i	i	48	i
CN1CCN(C(=O)C[C@@H]2C=C[C@@H](NC(=O)c3ccc4c(c3)OCO4)[C@H](CO)O2)CC1	nt	nt	nt	nt	i	nt
CCN(CC)C(=S)SCC(=O)c1ccc(F)cc1	i	i	i	nt	48.4	i
Oc1ccc(/C=N/NC(=S)NC2CC3CCC2C3)cc1 (centres undefined)	i	i	nt	i	47	i
C[C@@H]1CN([C@H](C)CO)C(=O)c2cc(C#CC(C)(C)O)cnc2O[C@@H]1CN(C)Cc1cncnc1	nt	nt	nt	nt	i	nt
Cc1ccc2nc3ccc(N4CCN(C)CC4)nn3c(=O)c2c1	i	i	i	i	49	i
C=CCN1CCc2cc(O)c(O)cc2C(c2ccccc2)C1 (centres undefined)	i	i	i	i	i	i
COC(=O)c1cccc(NC(=O)Nc2ccc(Cl)c(Cl)c2)c1	i	i	i	i	71	i
SMILES	dFosB act	SMARCA2 activ	Dyrk1A ADPGlo	Rtt109 HAT inh	esBAF inh	CDK5 inh
C[C@H]1CCCCO[C@H](CN(C)S(=O)(=O)c2cn(C)cn2)[C@@H](C)CN([C@@H](C)CO)C(=O)c2cc(NC(=O)Nc3ccc(F)cc3)ccc2O1	nt	nt	nt	nt	i	nt
COc1ccc(NC(=O)N[C@@H]2CC[C@H](CC(=O)NC3CCCCC3)O[C@@H]2CO)cc1	nt	nt	nt	nt	i	nt
O=C(c1cc2ccccc2o1)N1CCN(Cc2nc3ccccc3s2)CC1	nt	i	nt	nt	45	nt
Cc1ccc(C(=O)NC(=S)Nc2ccc(N3CCOCC3)cc2)c(C)c1	i	7.9	i	i	i	i
O=C(NC(C(=O)c1ccccc1)c1ccccc1)c1ccccc1 (centres undefined)	i	i	i	i	41	i
CO[C@@H]1CN(C)C(=O)c2cc(NC(C)=O)ccc2OC[C@H](C)N(CCc2ccccc2)C[C@H]1C	nt	nt	nt	nt	i	nt
CC(C)NC(=O)Nc1ccc2c(c1)C(=O)N([C@H](C)CO)C[C@H](C)[C@@H](CN(C)S(=O)(=O)c1ccc(Cl)cc1)OCCCC[C@H](C)O2	nt	nt	nt	nt	i	nt
C[C@@H]1CN([C@@H](C)CO)C(=O)c2cc(NC(=O)NC3CCCCC3)ccc2O[C@@H](C)CCCCO[C@H]1CN(C)C(=O)Nc1ccccc1	nt	nt	nt	nt	i	nt
O=C(N/N=C\c1cc2c(cc1Cl)OCO2)c1cccs1	i	i	i	i	53	i
O=C(Nc1nc(-c2ccc(Cl)cc2Cl)cs1)C1CCCO1 (centres undefined)	i	i	nt	i	nt	i
O=C(Nc1ccc(-c2ccccc2)cc1)[C@H]1[C@H](CO)[C@H]2Cn3c(cccc3=O)[C@@H]1N2Cc1cccnc1	nt	nt	nt	nt	i	nt
O=C(C[C@@H]1CC[C@@H]2[C@H](COC[C@H](O)CN2C(=O)c2cccnc2)O1)NCc1ccccc1	nt	nt	nt	nt	i	nt
O=C(C[C@@H]1C[C@H]2c3cc(NC(=O)Nc4ccccc4F)ccc3O[C@H]2[C@H](CO)O1)NC1CCCCC1	nt	nt	nt	nt	i	nt
Cc1nc(Nc2ccc(S(N)(=O)=O)cc2)sc1-c1ccccc1	i	i	i	i	i	i
C[C@@H]1CCCCO[C@H](CN(C)CC2CCCCC2)[C@@H](C)CN([C@H](C)CO)C(=O)c2cc(NS(=O)(=O)c3ccccc3)ccc2O1	nt	nt	nt	nt	i	nt
c1cncc(C2Nc3ccccc3-c3nc4ccccc4n32)c1 (centres undefined)	i	i	i	i	59	i
C[C@@H](NC(=O)C[C@@H]1C=C[C@H](NC(=O)CN2CCOCC2)[C@H](CO)O1)c1ccccc1	nt	nt	nt	nt	i	nt
O=C(Nc1cccnc1)OC1CCCCC1	i	i	i	i	nt	i
COc1ccc(/[N+]([O-])=C/c2ccco2)cc1	i	i	i	i	55	i
COc1ccc(-n2nc3ccccc3n2)cc1	i	i	i	i	i	i
CCN1/C(=C/c2ccc3cc(C)ccc3[n+]2CC)Sc2cc(C)ccc21	i	i	i	82	i	i
C[C@@H]1CCCCO[C@@H](CN(C)S(=O)(=O)c2cn(C)cn2)[C@H](C)CN([C@H](C)CO)C(=O)c2cc(NC(=O)Nc3ccc4c(c3)OCO4)ccc2O1	nt	nt	nt	nt	60	nt
C[C@H]1CN([C@@H](C)CO)C(=O)Cc2cc(NC(=O)Nc3cccc4ccccc34)ccc2O[C@@H]1CN(C)C(=O)Nc1ccc(F)cc1	nt	nt	nt	nt	i	nt
O=c1cc(-c2ccc(O)cc2)oc2ccc(O)cc12	i	7.9	i	i	i	i
COc1ccccc1OCCCOc1ccc([N+](=O)[O-])cc1Cl	i	i	i	i	56	i
COc1ccc(NC(=O)CSc2nnc(-c3ccccc3)n2N)cc1	i	i	i	59	i	i
